Rows were chosen to be rich in hits. Some 12% of all compounds tested hit in one or more screens of this group.
PLAP activator = PLAP enzyme activators, biochemical, luminescence, HTS; activation fold at 20 µM; purified PLAP enzyme, luminescent substrate read-out; hits give high values; hit rate 1.2% among 96,000; Alkaline phosphatase, placental type (Homo sapiens), P05187; in the data active = activation fold above about 2
Target sequence (P05187 whole entry, looked up): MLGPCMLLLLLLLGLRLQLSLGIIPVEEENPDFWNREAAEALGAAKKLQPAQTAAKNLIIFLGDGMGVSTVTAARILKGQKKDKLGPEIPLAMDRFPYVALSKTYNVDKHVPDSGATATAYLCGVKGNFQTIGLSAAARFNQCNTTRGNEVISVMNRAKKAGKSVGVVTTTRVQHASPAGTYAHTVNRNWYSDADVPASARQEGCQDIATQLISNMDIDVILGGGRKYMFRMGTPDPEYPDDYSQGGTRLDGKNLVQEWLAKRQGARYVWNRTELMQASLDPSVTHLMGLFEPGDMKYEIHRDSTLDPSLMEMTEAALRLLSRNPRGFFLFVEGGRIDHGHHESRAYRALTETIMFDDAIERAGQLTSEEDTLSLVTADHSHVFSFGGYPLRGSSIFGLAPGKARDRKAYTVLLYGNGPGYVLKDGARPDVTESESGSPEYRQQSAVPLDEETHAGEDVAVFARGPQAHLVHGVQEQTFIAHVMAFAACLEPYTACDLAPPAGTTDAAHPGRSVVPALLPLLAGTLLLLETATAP
D1 allo mod = D1 CRE-luciferase signal change, two-sided – cell-based, HEK293 D1, dopamine EC30, D1 allosteric modulator project, primary screen; hit rate 5.9% among 58,000; B-score at 10 µM; D(1A) dopamine receptor (Homo sapiens), P21728; dopamine EC30 potentiation; actives deviate in either direction;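 active = luminescence count or its row- and column-corrected plate score outside the 99.7% band of the plate's sample wells, on either side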
PostGolgi yeast = phenotypic screen on post-Golgi transport, primary screen; post-Golgi transport phenotypic cell assay; inhibition, % at 10 µM; hit rate 0.9% among 98,000;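 also: yeast cells grown in 1536-well plates; yeast grown about 18 h at 30C before absorbance read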
DAT uptake mod = changed hDAT dopamine uptake under cocaine IC80, either direction, primary screen, cocaine antagonist project, cell-based, LLC-PK1 hDAT, [14C]-dopamine uptake, MLSMR. AID 449768, 2010. hit rate 1.3% among 110,000. LLC-PK1 hDAT cells, [14C]-dopamine uptake with cocaine IC80; actives deviate in either direction. Sodium-dependent dopamine transporter (Homo sapiens), Q01959. B-score at 10 µM;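 active = Z score or B-score, a plate-position-corrected score, falls beyond the plate's 99.7% confidence bounds, in either direction; inactive = both scores lie inside the 99.7% bounds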;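 also: scored against the spread of the other compound wells on the same plate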
Cav32 inh = Cav3.2 calcium influx blockers – cell-based, Fluo-4 calcium fluorescence, FDSS, MLSMR library, primary screen | Voltage-dependent T-type calcium channel subunit alpha-1H (Homo sapiens), O95180 | Cav3.2-expressing cells; hits give low values | B-score at 10 µM | hit rate 4% among 100,000 | AID 449739, 2010;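 active = single-dose well whose peak fluorescence ratio is a statistical outlier from its plate by either plate-standardised score or position-corrected B-score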
PostGolgi ctrl = growth inhibition of yeast control strain, primary screen, counter-screen for post-Golgi transport modulator project; efflux-deficient yeast background strain, growth absorbance A615, 16 h; inhibition, % at 10 µM; hit rate 5% among 98,000; AID 738, 2007
* hit, by the source's call. Rule as the data show it, unless noted: active = inhibition above about 30%; inactive = the rest.

`Cc1nc(-c2ccccc2)sc1C(=O)CSc1ccc(F)cc1` gave PLAP activator 1.2, PostGolgi yeast -0.8, DAT uptake mod -0.169, Cav32 inh -0.424 and PostGolgi ctrl 12.7.
COc1ccc(CCNC(=O)C2CCC(CNc3c(N4CCCC4)c(=O)c3=O)CC2)cc1OC (stereo not drawn) was read as PLAP activator 1.5, D1 allo mod 0.185, PostGolgi yeast -2.3, DAT uptake mod -1.38, Cav32 inh -0.183 and PostGolgi ctrl 4.4.
Screening Cc1cc(NC(=O)c2cnn3c(C(F)F)cc(C4CC4)nc23)no1 returned PLAP activator 1.1, D1 allo mod 1.64, PostGolgi yeast -3.3, DAT uptake mod 0.218, Cav32 inh 0.342 and PostGolgi ctrl 14.7.
Screening COc1ccccc1-n1cnc2cc(NCc3cccs3)ccc21 returned PLAP activator 1.4, PostGolgi yeast 10.4, DAT uptake mod -2.52*, Cav32 inh -3.66 and PostGolgi ctrl 5.3.
NC(=O)CSc1nnc(C2CC2)n1-c1ccccc1 was read as PLAP activator 1, PostGolgi yeast 17.0, DAT uptake mod -9.26*, Cav32 inh -0.162 and PostGolgi ctrl 0.5.
Cc1coc(C)c1C(=O)CC1(O)C(=O)N(Cc2ccccc2)c2ccccc21 (stereo not drawn) was read as PLAP activator 0.9, D1 allo mod 1.31, PostGolgi yeast -2.6, DAT uptake mod 0.487, Cav32 inh -4.61* and PostGolgi ctrl 29.1.
`c1csc(Cc2nc3ccccc3[nH]2)c1` gave PLAP activator 0.8, D1 allo mod 0.0411, PostGolgi yeast 7.5, DAT uptake mod 0.531, Cav32 inh -0.0343 and PostGolgi ctrl 12.0.
CC(=O)c1cccc(N(CC(=O)NCC2CCCO2)C(=O)CCC(=O)Nc2cc(C)on2)c1 (stereo not drawn) was read as PLAP activator 1.3, D1 allo mod 0.152, PostGolgi yeast -8.7, DAT uptake mod 0.522 and PostGolgi ctrl 41.0*.
Screening CCOC(=O)c1c(N2C(=O)C3C4C=CC(O4)C3C2=O)sc2c1CCCC2 (stereo not drawn) returned PLAP activator 1.2, D1 allo mod 0.683, PostGolgi yeast -6.3 and PostGolgi ctrl 15.0.
`CCOc1cccc(C(=O)NC2CCCCC2)c1` gave PLAP activator 0.9, D1 allo mod 2.37, PostGolgi yeast 6.0, DAT uptake mod 0.907, Cav32 inh 2.29 and PostGolgi ctrl 3.3.
Cn1ccnc1Sc1nc2ccccc2nc1NS(=O)(=O)c1ccccc1 was read as PLAP activator 1.7, D1 allo mod 0.0108, PostGolgi yeast -0.7, DAT uptake mod 0.0379, Cav32 inh -1.31 and PostGolgi ctrl -0.3.
For Cc1cccc(S(=O)(=O)N(CC(=O)Nc2ccccc2C)Cc2ccco2)c1 the results were PLAP activator 0.8, PostGolgi yeast -4.3, DAT uptake mod 1.2, Cav32 inh -2.57 and PostGolgi ctrl 14.2.
`CCCCOc1ccc(C(=O)Nc2ccc(N3CCN(C)CC3)cc2)cc1` gave PLAP activator 1.2, D1 allo mod -3.16*, PostGolgi yeast -2.8, DAT uptake mod -0.248 and PostGolgi ctrl 9.1.
Screening O=C(Nc1nncs1)C1c2ccccc2Oc2ccccc21 returned PLAP activator 1.1, D1 allo mod -0.0277, PostGolgi yeast 5.5, DAT uptake mod 0.265, Cav32 inh 0.736 and PostGolgi ctrl 0.3.
O=C(CSCc1ccccc1)N/N=C/c1ccccc1OCc1ccccc1 was read as PLAP activator 0.8, PostGolgi yeast 6.4, DAT uptake mod 1.76, Cav32 inh -2.54 and PostGolgi ctrl 11.4.
Screening O=C(CSc1ncnc2scc(-c3ccc(Cl)cc3)c12)NCc1ccc2c(c1)OCO2 returned DAT uptake mod 0.687 and Cav32 inh -0.69.
`CC1(C)CC(=O)C2=C(C1)Oc1ncn(CCCO)c(=N)c1C2c1ccccc1` (stereo not drawn) gave PLAP activator 1.5, D1 allo mod 0.491, PostGolgi yeast 3.6, DAT uptake mod -0.755, Cav32 inh 2.46 and PostGolgi ctrl -1.0.
For Cc1ccc2c(COC(=O)c3n[nH]c4ccccc34)cc(=O)oc2c1 the results were PLAP activator 1.2, D1 allo mod -0.239, PostGolgi yeast -4.8, DAT uptake mod -0.835, Cav32 inh -1.04 and PostGolgi ctrl 20.2.
`CCN(CC)c1ccc(C(=O)OCC(=O)N2CCN(c3ccccc3)CC2)cc1` gave PLAP activator 1, D1 allo mod 1.94, PostGolgi yeast 24.4, DAT uptake mod 1.76, Cav32 inh 0.521 and PostGolgi ctrl -1.5.
COc1ccc(C2NC3=C(CCCC3)C(C#N)(C#N)C2(C#N)C#N)cc1 (stereo not drawn) was read as PLAP activator 1.8, D1 allo mod 0.137, PostGolgi yeast -2.3, DAT uptake mod 0.0227, Cav32 inh 0.061 and PostGolgi ctrl 4.7.
CN1C(=O)C2(Oc3ccccc3C3CC(c4ccccc4)=NN32)c2ccccc21 (stereo not drawn) was read as PLAP activator 1, PostGolgi yeast -5.5, DAT uptake mod 0.13, Cav32 inh -0.111 and PostGolgi ctrl 51.3*.
For Cc1ccc(SC/C(O)=C(\C#N)c2nc3ccccc3s2)cc1 the results were PLAP activator 1.1, D1 allo mod -1.59, PostGolgi yeast -5.0, DAT uptake mod -0.26, Cav32 inh -4.37* and PostGolgi ctrl 9.1.
COc1ccc(CNCCNC(=O)c2ccco2)c(OC)c1OC was read as PLAP activator 1.1, D1 allo mod 0.22, PostGolgi yeast -3.7, DAT uptake mod -0.31, Cav32 inh 0.591 and PostGolgi ctrl 2.4.
Screening CCOC(=O)c1c(C)[nH]c(C(=O)C(C)OC(=O)c2cccc(OCc3c(C)noc3C)c2)c1C (stereo not drawn) returned PLAP activator 1.4, D1 allo mod 2.05, PostGolgi yeast -6.4, DAT uptake mod 1.45, Cav32 inh -4.72* and PostGolgi ctrl 7.8.
`N=c1n(CCO)c2ccccc2n1CCOc1ccc(Cl)cc1Cl` gave PLAP activator 1.1, D1 allo mod -1.79, PostGolgi yeast 0.0, DAT uptake mod 2.97*, Cav32 inh -1.68 and PostGolgi ctrl 1.1.
Screening CCOC(=O)C1=C(CNCCc2ccc(Cl)cc2)NC(=O)NC1c1ccc2c(c1)OCO2 (stereo not drawn) returned PLAP activator 1.3, D1 allo mod 0.308, PostGolgi yeast -4.7, DAT uptake mod 0.641, Cav32 inh -4.57* and PostGolgi ctrl 7.7.
Screening CCOC(=O)N1CCC(NC(=O)C2CCN(C(=O)N3CCOc4ccccc43)CC2)CC1 returned PLAP activator 2.1*, D1 allo mod 0.243, PostGolgi yeast -4.2, DAT uptake mod -0.147, Cav32 inh 1.32 and PostGolgi ctrl -0.5.
O=C(NCc1cccc(C(F)(F)F)c1)C1CCN(c2ncccn2)CC1 was read as PLAP activator 1.1, D1 allo mod 0.572, PostGolgi yeast -8.3, DAT uptake mod -0.0292, Cav32 inh 0.14 and PostGolgi ctrl 11.4.
CC(C(=O)NCc1ccc2c(c1)OCO2)N1c2cccc3cccc(c23)S1(=O)=O (stereo not drawn) was read as PLAP activator 1.2, D1 allo mod 0.277, PostGolgi yeast -6.5, DAT uptake mod 1.22, Cav32 inh -5.1* and PostGolgi ctrl 17.9.

From PubChem BioAssay
